Screens (PubChem)
In the library only some 10% were active in any assay of this set; here they are far more common.
HPGD block: blocks human HPGD enzyme activity. P15428. purified HPGD, NADH fluorescence kinetic, PGE2 substrate. Potency, µM, for the others: at the top dose activity change, negative = inhibition, most hits filed as inhibitors. hit rate 4.3% among 150,000; active = well fitted inhibition curve with a large enough effect, not every such curve was filed as active; inconclusive = small, poorly fitted or top-dose-only effect, or another doubt; inactive = no such curve, though single readings can be large or run the other way; also: potency is read from the fitted curve at half-maximal effect
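20 nM HPGD preincubated 15 min at room temperature with compound in 50 mM Tris-HCl pH 8, 0.01% Tween 20. Started with 1 mM NAD+ and 30 uM prostaglandin E2; NADH fluorescence (360/450 nm) read 5 times over 30-s intervals, last minus first.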
GLA spleen mod: alpha-galactosidase A (human) modulation | human spleen homogenate, 4MU-alpha-Gal fluorescence, 40 min | Potency, µM (doses to about 80 µM), inactives show at the top dose activity change, negative = inhibition, most hits filed as inhibitors | hit rate 0.008% among 240,000 | AID 2107 | P06280;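 also: potency is read from the fitted curve at half-maximal effect; 0% = enzyme with vehicle and -100% = no enzyme basal signal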
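Inhibition or activation of alpha-galactosidase in human spleen homogenate is scored by 4-MU fluorescence after 40 min at 37C, pH 5.0, with 1 mM substrate. AC50s come from concentration-response fitted to the Hill equation.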
ALDH1A1 inh: blocks purified human ALDH1A1 activity. Potency, µM (titrated, usually from 75.3 µM), without a hit: at the top dose activity, negative = inhibition, actives largely listed as inhibitors. Purified ALDH1A1, NADH fluorescence, propionaldehyde substrate. hit rate 7.3% among 220,000; active = well fitted inhibition curve with a large enough effect, not every such curve was filed as active; inconclusive = small, poorly fitted or top-dose-only effect, or another doubt; inactive = no such curve, though single readings can be large or run the other way;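 also: potency is read from the fitted curve at half-maximal effect; plate controls were no enzyme wells and a reference inhibitor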
PNC inhibitor: blocks assembly of the perinucleolar compartment; PC3M PTB-GFP, PNC prevalence imaging, 16 h; hits give low values; activity change (PNC), negative = inhibition, % at 10 µM; hit rate 3.1% among 140,000;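 active = readout at or below -70, meaning at least 70% loss of cells showing the perinucleolar compartment, a nuclear body marking cancer cells; inconclusive = readout between -30 and a set limit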;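 also: plate controls were DMSO wells for no effect and camptothecin positive control wells for full effect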
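Read-out is percentage of cells bearing a perinucleolar compartment, from automated 20x imaging of fixed, Hoechst-stained PC3M PTB-GFP cells. Cells were seeded 4 h, then exposed 16 h to compound (23 nl of library stock) in duplicate plates.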
ALOX12 inhib: 12-hLO (ALOX12) enzyme inhibition; hit rate 0.12% among 150,000; AID 1452; purified 12-hLO, xylenol orange hydroperoxide absorbance; Potency, µM (titrated, usually from 57.1 µM), for the others: at the top dose activity change, negative = inhibition, most hits filed as inhibitors; P18054; also: potency is read from the fitted curve at half-maximal effect; nearly all actives have a fitted effect of over 55% in size
Target sequence (P18054 whole entry, looked up): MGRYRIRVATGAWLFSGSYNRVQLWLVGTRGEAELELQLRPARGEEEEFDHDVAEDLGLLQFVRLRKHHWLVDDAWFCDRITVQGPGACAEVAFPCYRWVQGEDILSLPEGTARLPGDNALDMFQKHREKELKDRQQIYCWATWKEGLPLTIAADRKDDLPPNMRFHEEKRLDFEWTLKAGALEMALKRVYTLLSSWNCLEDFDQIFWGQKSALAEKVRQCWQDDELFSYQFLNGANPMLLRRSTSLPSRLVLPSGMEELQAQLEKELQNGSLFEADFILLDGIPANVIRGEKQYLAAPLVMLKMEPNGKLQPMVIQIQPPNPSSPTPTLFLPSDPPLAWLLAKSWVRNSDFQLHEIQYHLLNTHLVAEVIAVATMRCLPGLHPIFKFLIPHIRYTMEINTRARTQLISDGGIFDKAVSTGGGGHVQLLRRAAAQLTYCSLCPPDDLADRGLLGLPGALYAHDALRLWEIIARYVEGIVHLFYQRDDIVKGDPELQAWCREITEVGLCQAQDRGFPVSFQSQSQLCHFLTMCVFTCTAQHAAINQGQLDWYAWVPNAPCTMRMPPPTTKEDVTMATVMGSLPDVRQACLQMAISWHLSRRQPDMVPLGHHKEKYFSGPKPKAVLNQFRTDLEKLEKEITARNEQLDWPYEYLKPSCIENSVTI
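Purified human 12hLO (150 nM final) was preincubated with compounds for 15 min at room temperature in 25 mM Hepes pH 7.0, 0.01% Triton X-100, then reacted with 40 uM arachidonic acid for 30 min. Hydroperoxide was detected with ferrous iron/xylenol orange.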
GLA inh pH 4.5: inhibitors of human alpha-galactosidase A at pH 4.5 | 230,000 tested, under 10 active | P06280 | purified enzyme, 4-MU-alpha-Gal fluorescence, pH 4.5 | activity change, negative = inhibition, % at 105 µM | AID 1467;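 also: 0% = full activity with enzyme and -100% = basal without enzyme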
* = called active by the depositor; ? = inconclusive; / = no result shown. Unless noted, calls follow the shape of the dose curve; as a rule, active = well fitted curve in the direction sought with a large enough effect; inconclusive = small, poorly fitted or top-dose-only effect, or another doubt; inactive = no such curve, though single readings can be large; an effect the other way counts as inactive or inconclusive. Unless noted, % is scaled to controls: 0 for no effect and ±100 for the full control effect.

SMILES	HPGD block	GLA spleen mod	ALDH1A1 inh	PNC inhibitor	ALOX12 inhib	GLA inh pH 4.5
C/C(Cc1ccccc1)=N\NC(=O)CCCCCC(=O)N/N=C(\C)Cc1ccccc1	-1.1%	-3.3%	11.2µM*	90.1	2.0%	-0.6
c1ccc(-n2nnc3c(N4CCOCC4)ncnc32)cc1	28.2µM*	-12.9%	?	-21.2	1.3%	-5.2
Cc1nn(-c2ccccc2)c(Cl)c1C(=O)N1CCN(c2ncnc3c2cnn3-c2ccccc2)CC1	?	-2.2%	14.1µM*	-11.6	2.5%	-8.1
Cn1cccc1C(=O)N1CCC2(CCCN(C(c3ccccc3)c3ccccc3)C2)CC1	-11.2%	-2.9%	1.5%	/	-6.6%	/
CCOc1ccc(NC2=NCCC(=O)N2Cc2cccs2)cc1	-5.0%	-2.4%	?	?	-1.1%	-5.9
Cc1ccc(S(=O)(=O)CC(=O)N2CCCC2)cc1	-14.2%	-4.4%	2.2%	-100.0*	-0.7%	-5.0
Cc1ccc(CCc2nnc(SCC(=O)Nc3cc(Cl)ccc3Cl)n2-c2ccccc2)o1	-4.3%	7.3%	25.1µM*	-8.1	0.6%	-1.5
COc1ccc(Oc2ncnc3c2ncn3Cc2ccccc2)cc1	8.91µM*	6.0%	-5.7%	24.5	0.0%	6.6
c1ccc(Cc2nn3c(-c4ccncc4)nnc3s2)cc1	28.2µM*	-11.3%	22.4µM*	19.5	1.6%	-4.2
CCOc1ccc(C(C)=O)cc1CSc1nnc(N)s1	/	2.6%	-2.7%	/	/	7.4
COc1cc(NC(=O)COC(=O)CNS(=O)(=O)c2ccc(F)c(F)c2F)cc(OC)c1	-19.2%	2.6%	-4.5%	27.8	-1.5%	6.0
Cc1ccsc1/C=N/NC(=O)c1cc(-c2ccncc2)nc2ccccc12	-20.6%	-0.1%	?	-109.0*	5.2%	-15.9
CNC(=O)c1c(NC(=O)c2cccc(N3C(=O)CCC3=O)c2)sc2c1CCCC2	/	-0.5%	/	/	/	1.0
CCOc1[nH]c(/N=C/c2ccco2)c(C#N)c1C#N	?	1.9%	20µM*	23.1	-11.3%	3.7
COc1cc(S(=O)(=O)N2CCN(c3ccccc3F)CC2)c(OC)cc1Cl	-2.1%	-0.9%	25.1µM*	-13.7	2.1%	1.2
Cc1cnn(CCC(=O)NNC(=S)Nc2cccc(Cl)c2)c1	-10.8%	1.3%	?	19.8	-5.8%	5.9
Cc1cccc(/C(N)=N/OC(=O)C23CC4CC(CC(C4)C2)C3)c1	-20.3%	-8.2%	-3.2%	-113.8*	-1.0%	1.9
COCc1c(C)cc(C)c(/C=N/O)c1C	14.1µM*	8.0%	11.6%	32.7	4.5%	11.7
O=C(CCCCCNC(=O)c1ccccc1)C[N+](=O)[O-]	/	0.3%	2.24µM*	/	/	6.0
C=CCc1cccc(/C=N/NC(=O)CNc2ccccc2OC)c1O	/	1.0%	-8.4%	/	/	-2.6
Cc1ccc(-n2ncc3c(=O)[nH]c(SCC(=O)N4CCCC4)nc32)cc1C	15.8µM*	5.4%	-1.1%	21.4	3.3%	3.7
COC(=O)Cn1c(=NC(=O)C(C)C)sc2c(C)cc(C)cc21	-12.3%	2.4%	-12.6%	4.9	-2.0%	5.9
Clc1ccc(CSc2nnc(-c3cccnc3)n2Cc2ccco2)c(Cl)c1	14.1µM*	14.0%	4.47µM*	10.6	?	-5.0
CC(=O)Nc1cccc(-c2nc3ccccc3s2)c1	/	-6.9%	-7.4%	/	/	5.1
CCOC(=O)C1CCN(CC(=O)N2C(C)CCCC2C)CC1 (stereo not given)	-18.9%	2.9%	11.2µM*	-6.9	-0.9%	4.4
COc1ccccc1C1CC(c2ccco2)=NN1S(C)(=O)=O (stereo not given)	/	-3.6%	?	/	/	5.2
CC1=NOC(=O)/C1=C\c1ccc(-c2cccc(Cl)c2)o1	3.16µM*	-5.5%	?	55.6	-26.0%	1.8
